Holding throughout (experiment): MAPPIT interaction score (arbitrary units); higher = stronger binary interaction signal, active = hit call of the paper
Assay [1] has as its target BicD. Conditions: MAPPIT configuration: N-C; pair source set: Lit-BM-16. The protocol: (§1)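 MAPPIT in HEK293T cells: Drosophila bait and prey ORFs (from the FlyBi ORF collection) were co-transfected in quadruplicate, with two wells stimulated by erythropoietin. Interaction-dependent JAK-STAT activation was read out with a STAT-responsive firefly luciferase reporter. Positive calls use the 99th percentile of random reference set (RRS) scores within each batch […]. Batches Dvs01 and Dvs02 used the N-N configuration and Dvs04 the N-C configuration. Pairs come from FlyBi screens, CuraGen, DPiM, Finley Y2H, Lit-BM-16, Lit-BS-16 and RRS.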

For assay [2], the target named is BORCS6. Conditions: MAPPIT configuration: N-C; pair source set: screen_3. Here is the method: as §1
Assay [3] deals with Baldspot. The following applies: MAPPIT configuration: N-C; pair source set: screen_4. The protocol: as §1
For assay [4], the target named is EMC5. The following applies: MAPPIT configuration: N-C; pair source set: screen_3. The protocol:
as §1

For assay [5], the target named is Ude. The following applies: MAPPIT configuration: N-C; pair source set: screen_3. Here is the method:
as §1

Assay [6] deals with Bfc. The following applies: MAPPIT configuration: N-C; pair source set: screen_4. The protocol:
as §1

Assay [7] addresses CG17376. The following applies: MAPPIT configuration: N-N; pair source set: screen_1. The protocol:
as §1

The target in assay [8] is CG42565. The following applies: MAPPIT configuration: N-C; pair source set: screen_4. The protocol:
as §1

Assay [9] concerns the target CG42688. Conditions: MAPPIT configuration: N-C; pair source set: screen_4. The protocol: as §1
In assay [10] the target is aspr. Conditions: MAPPIT configuration: N-N; pair source set: Curagen_low_conf. The protocol:
as §1

Assay [11] concerns the target fok. Conditions: MAPPIT configuration: N-C; pair source set: screen_3. The protocol:
as §1

Values without a mark were called inactive.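 The calls were made as follows: active = MAPPIT score above the 99th percentile of random reference set scores in the same batch; inactive = at or below it.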
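Also: HEK293T cells with Epo stimulation, STAT-responsive firefly luciferase reporter, fold induction versus unstimulated cells divided by the larger fold induction of two negative controls lacking either bait or prey.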

B1: BicD (protein)
chain: MSSASNNGPSADQSVQDLQMEVERLTRELDQVSSASAQSAQYGLSLLEEKSALQQKCEELETLYDNTRHELDITQEALTKFQTSQKVTNKTGIEQEDALLNESAARETSLNLQIFDLENELKQLRHELERVRNERDRMLQENSDFGRDKSDSEADRLRLKSELKDLKFRETRMLSEYSELEEENISLQKQVSSLRSSQVEFEGAKHEIRRLTEEVELLNQQVDELANLKKIAEKQMEEALETLQGEREAKYALKKELDGHLNRESMYHISNLAYSIRSNMEDNASNNSDGEEENLALKRLEADLSTELKSPDGTKCDLFSEIHLNELKKLEKQLESMESEKTHLTANLREAQTSLDKSQNELQNFMSRLALLAAHVDALVQLKKQIDVKEQGKEGGQKKDELEQQLRALISQYANWFTLSAKEIDGLKTDIAELQKGLNYTDATTTLRNEVTNLKNKLLATEQKSLDLQSDVQTLTHISQNAGQSLGSARSTLVALSDDLAQLYHLVCTVNGETPTRVLLDHKTDDMSFENDSLTAIQSQFKSDVFIAKPQIVEDLQGLADSVEIKKYVDTVSDQIKYLKTAVEHTIDMNKHKIRSEGGDALEKVNTEEMEELQEQIVKLKSLLSVKREQIGTLRNVLKSNKQTAEVALTNLKSKYENEKIIVSDTMSKLRNELRLLKEDAATFSSLRAMFAARCEEYVTQVDDLNRQLEAAEEEKKTLNQLLRLAVQQKLALTQRLEEMEMDREMRHVRRPMPAQRGTSGKSSFSTRPSSRNPASSNANPF
Regarding B1, in [1], the MAPPIT interaction score is -0.381.

B2: Blos1 (protein)
chain: MLTSMVKEHHKEQAKRKQEQEVRRKEAIEASNELTQSLVDTLNVGVAQAYLNQKRLDAEAKQLHLGATNFAKQTHQWLQLIDQFSTALKDLGDVENWARSIEGDMHTINQTLELAYKASRATQTSSGAGTSLEASTSASASANPSAT
Take B2: the MAPPIT interaction score in [2] is 2.8.

B3: oxt (protein)
chain: MEQSVSARWLKRYRAFFLILLLIVAIQLFLAYKSLDIVGGGSGSGFDAAEAPASPPPPHAQARVQPPARTKLTAQQLGFQPECDILAREAISALQRAKTKDCREHIAQIACAIQAGRFYAPQLRSSCPAGNHTANVSLGCFKDEKDRRLLAGYYSSSKTSNSPAKCVELCLQSGYPYAGVQYGRECFCGYDPPPKASKLPDSSCNTKCLGNAKEICGGFYAMNIYETGIAKFTAQLAATTPSEETKRVRIAFLLTLNGRALRQVHRLLKALYAPEHVYYIHVDERQDYLYRKLLELESKFPNIRLARKRFSTIWGGASLLTMLLQCMEDLLQSNWHWDFVINLSESDFPVKTLDKLVDFLSANPGRNFVKGHGRETQKFIQKQGLDKTFVECDTHMWRIGDRKLPAGIQVDGGSDWVALSRPFVGYVTHPREDDELLQALLKLFRHTLLPAESFFHTVLRNTKHCTSYVDNNLHVTNWKRKQGCKCQYKHVVDWCGCSPNDFKPEDWPRLQATEQKSLFFARKFEPVINQAVLLQLEEWLYGPYTSEYANLHGYWQSLYHHEDVHGSGDDLARSIGDSVMRLSARQAKLYPLELIELTHYLHRDQYKGFLVRYRARGSTGKPLHLETRVRPTQQGKLARNARFSKRLRNFEVSTDFDQKEQIARNFGKLLGPQSDLLLSYTLQANADSGAASHSYNLTLLWIDPLGRLQDFNELHVEDSTSDVINHSKTLLKHPITPGIWTAKLIGRNSIYAQLKFLIAPLAYYKGYPLAKSSDAEALNAGLTVALPEDFEMPVEWQQHLQTDDEQFTMREESLAKGKMLGQELHSWIDGLVGQFFQLRESCVVEADSEVSLPLCSDAPWSSLAPDPKSDVDALLK
As for B3, the MAPPIT interaction score in assay [3] is 0.0528; in assay [4], -0.000675; in [5], 0.189.

B4: disco (protein)
chain: MEHIMNPFMSPAYLLGHGPHSHQHVHSHLPSHPQPNAASPASSPGGSSGSGSGSAAGSGTGSGSSLKPRRWGSPPINLAGQFINPATGKKRVQCSICFKTFCDKGALKIHFSAVHLREMHKCTVEGCNMVFSSRRSRNRHSANPNPKLHSPHIRRKISPHDGRTAQQFPVFSPGTAAAAAAVAGRLPVAFPGLLPPPPPHHGHHPYVMFGGQAGLHGLGLLSTGCQDPDSGSVDNEQDADPEDDNDFVYVDMQANSSSPAASSEDQEEHERDNEQDEEMHCSLSLASSSSIAADEERAADQPLDFSLHKRRKSEQDREQEQEQEQEREREAEKEQEQDVESDKEHEPEQEHELEREKRSPSDAFSMDQLLGKRKRHDSTASSSACSTAAASSASSSSASASANPPQTSIKMDLDPDSDSAYMTSRRQMLPLPVLDLEEHHHLRLLQTQMFAAAAAAAATSQAPPTAFLPAGSPVDLAKDSPPMWSLLSEMYRSMLLKTQHQQYNHHHQLQQQHQQEQHHHLTLSHHHQEQHHHLGHHHMGHHHHHHHQHHQQQPQQQSPAATNAPISV
Consider B4, for which the MAPPIT interaction score in assay [6] is 1.54; in assay [7], 0.354; in [8], 2.57; in assay [9], 2.18; in [10], -0.256; in [11], 0.776.

For the origin of these results see the supplement of paper PMC10105736.
